This is an account of results in PubChem BioAssay.

The nature of experiment [1]: compounds binding Alexa647 anti-His antibody – biochemical, small-molecule microarray, 635 nm fluorescence, artefact control for SMM control protein annotation, primary screen (AID 1128).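 Note: score merges feature fluorescence with signal-to-noise for each printed compound spot.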 The note with it: higher = more signal.
The test system of experiment [2] is Human papillomavirus type 1a E7 protein (residues 1-88). Description: HPV1a E7 small-molecule binders, primary screen, biochemical, small-molecule microarray, residues 1-88, 635 nm (AID 1129). The note with it: small-molecule microarray binding, fluorescence 635 nm; higher = more signal.
Experiment [3] concerns the target Focal adhesion kinase 1 (Homo sapiens) (UniProt Q05397). Put plainly: PTK2 protein binding on printed compound slides – biochemical, small-molecule microarray, 635/667 nm fluorescence, BSA, DTT, primary screen (AID 1130).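 Note: composite of spot emission at 667 nm and signal to noise over triplicate slides.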 As to conditions: 635 nm fluorescence, higher = more signal.
The test system of experiment [4] is Fibrinogen (Alexa647-labelled). Description: Alexa647-fibrinogen binding to printed small molecules – biochemical, small-molecule microarray, 635/667 nm fluorescence, artefact control for SMM control-protein annotation, profiling panel (AID 1131).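 Note: z-score merges 667 nm fluorescence with per-spot signal-to-noise over triplicate slides.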 The note with it: fibrinogen-A647 binding fluorescence, higher = more signal.
In experiment [5] the target is Follistatin (Homo sapiens) (UniProt P19883). Description: FST protein binding to printed compounds – biochemical, small-molecule microarray, 635/667 nm fluorescence, primary screen (AID 1132). As to conditions: 635 nm fluorescence, higher = more signal.
Experiment [6] deals with Fibroblast growth factor 2 (Homo sapiens) (UniProt P09038). Description: basic fibroblast growth factor binding to printed compounds – biochemical, small-molecule microarray, 635/667 nm fluorescence, primary screen (AID 1133). The note with it: FGF2, fluorescence 635/667, higher = more signal.
Experiment [7] is described as follows: JC-1 mitochondrial potential readout, lung cancer cells – cell-based, A549, JC-1 fluorescence, basal, 24 h, 100 nL, profiling panel (AID 1138).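 Note: A549 lung adenocarcinoma cells under basal conditions with no added stimulus; test concentration not given here.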 The note with it: higher = more signal.
The next experiment deals with Lefty1. Put plainly: Lefty1 protein binding to printed compounds – biochemical, small-molecule microarray, 635/667 nm fluorescence, primary screen (AID 1139). The note with it: fluorescence 635/667, higher = more signal.
The test system of experiment [8] is wheat germ agglutinin (Triticum aestivum), Alexa647-labelled. Put plainly: Alexa647-WGA lectin binding to printed small molecules – biochemical, small-molecule microarray, 635/667 nm fluorescence, artefact control for SMM control-protein annotation, profiling panel (AID 1140).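 Note: score merges 667 nm feature emission with signal to noise over triplicate slides.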 The note with it: WGA-A647 binding, 635 nm fluorescence, higher = more signal.
Experiment [9] deals with Luciferin 4-monooxygenase (Photinus pyralis) (UniProt P08659). Put plainly: inhibition of purified Photinus pyralis luciferase – biochemical, luminescence, purified enzyme, 2006 set, primary screen (AID 1141).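 Note: cell-free assay with purified firefly luciferase at 100 ng per well in PBS; test concentration not given here.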 The note with it: purified firefly luciferase, SteadyGlo luminescence, 30 min; higher = more signal, called active from +8 up or from −8 down.

Activity calls are given as the source filed them.

Fibroblast growth factor 2 (Homo sapiens), sequence (P09038 whole entry, looked up): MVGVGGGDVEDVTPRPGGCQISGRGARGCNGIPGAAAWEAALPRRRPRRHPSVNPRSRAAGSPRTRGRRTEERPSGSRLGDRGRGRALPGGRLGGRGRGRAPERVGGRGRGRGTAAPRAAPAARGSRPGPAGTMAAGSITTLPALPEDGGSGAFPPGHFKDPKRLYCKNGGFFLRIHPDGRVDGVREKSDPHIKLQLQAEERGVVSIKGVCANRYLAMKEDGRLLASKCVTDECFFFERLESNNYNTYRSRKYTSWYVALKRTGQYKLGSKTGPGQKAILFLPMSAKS
Follistatin (Homo sapiens), sequence (P19883 whole entry, looked up): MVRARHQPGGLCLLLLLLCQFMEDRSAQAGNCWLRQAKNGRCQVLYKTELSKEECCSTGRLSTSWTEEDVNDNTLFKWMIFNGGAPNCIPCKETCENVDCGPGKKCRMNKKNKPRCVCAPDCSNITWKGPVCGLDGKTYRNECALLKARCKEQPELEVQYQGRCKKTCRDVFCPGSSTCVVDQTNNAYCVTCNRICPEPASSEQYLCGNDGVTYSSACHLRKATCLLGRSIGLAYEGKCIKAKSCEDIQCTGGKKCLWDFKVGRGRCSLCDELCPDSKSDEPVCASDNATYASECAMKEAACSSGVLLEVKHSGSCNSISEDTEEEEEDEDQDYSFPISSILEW
Focal adhesion kinase 1 (Homo sapiens), sequence (Q05397 whole entry, looked up): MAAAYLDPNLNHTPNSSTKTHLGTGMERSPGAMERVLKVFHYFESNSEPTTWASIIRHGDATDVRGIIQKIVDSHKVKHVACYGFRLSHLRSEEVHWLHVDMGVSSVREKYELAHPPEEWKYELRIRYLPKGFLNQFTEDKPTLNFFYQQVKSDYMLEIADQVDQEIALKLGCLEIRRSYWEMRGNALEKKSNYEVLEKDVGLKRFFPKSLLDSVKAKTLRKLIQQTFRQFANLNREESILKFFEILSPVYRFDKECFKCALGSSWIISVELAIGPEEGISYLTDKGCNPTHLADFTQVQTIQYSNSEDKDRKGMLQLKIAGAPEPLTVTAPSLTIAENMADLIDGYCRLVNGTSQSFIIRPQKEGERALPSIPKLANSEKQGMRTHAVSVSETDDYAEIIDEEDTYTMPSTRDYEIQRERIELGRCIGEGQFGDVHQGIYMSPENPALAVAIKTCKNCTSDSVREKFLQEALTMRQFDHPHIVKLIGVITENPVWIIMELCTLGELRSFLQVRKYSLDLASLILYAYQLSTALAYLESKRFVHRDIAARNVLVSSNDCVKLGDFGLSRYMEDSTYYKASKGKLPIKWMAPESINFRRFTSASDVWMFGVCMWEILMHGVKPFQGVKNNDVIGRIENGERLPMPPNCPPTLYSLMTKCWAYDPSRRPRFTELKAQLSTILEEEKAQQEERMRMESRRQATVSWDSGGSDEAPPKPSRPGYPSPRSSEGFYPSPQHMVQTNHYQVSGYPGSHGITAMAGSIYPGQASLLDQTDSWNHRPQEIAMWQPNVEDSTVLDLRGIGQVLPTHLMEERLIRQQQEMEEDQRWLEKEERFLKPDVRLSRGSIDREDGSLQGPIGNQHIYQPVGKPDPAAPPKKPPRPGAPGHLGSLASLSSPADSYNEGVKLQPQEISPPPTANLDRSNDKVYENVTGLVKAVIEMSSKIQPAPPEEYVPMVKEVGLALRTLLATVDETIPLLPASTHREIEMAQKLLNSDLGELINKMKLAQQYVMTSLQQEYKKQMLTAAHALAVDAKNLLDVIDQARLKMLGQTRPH
Luciferin 4-monooxygenase (Photinus pyralis), sequence (P08659 whole entry, looked up): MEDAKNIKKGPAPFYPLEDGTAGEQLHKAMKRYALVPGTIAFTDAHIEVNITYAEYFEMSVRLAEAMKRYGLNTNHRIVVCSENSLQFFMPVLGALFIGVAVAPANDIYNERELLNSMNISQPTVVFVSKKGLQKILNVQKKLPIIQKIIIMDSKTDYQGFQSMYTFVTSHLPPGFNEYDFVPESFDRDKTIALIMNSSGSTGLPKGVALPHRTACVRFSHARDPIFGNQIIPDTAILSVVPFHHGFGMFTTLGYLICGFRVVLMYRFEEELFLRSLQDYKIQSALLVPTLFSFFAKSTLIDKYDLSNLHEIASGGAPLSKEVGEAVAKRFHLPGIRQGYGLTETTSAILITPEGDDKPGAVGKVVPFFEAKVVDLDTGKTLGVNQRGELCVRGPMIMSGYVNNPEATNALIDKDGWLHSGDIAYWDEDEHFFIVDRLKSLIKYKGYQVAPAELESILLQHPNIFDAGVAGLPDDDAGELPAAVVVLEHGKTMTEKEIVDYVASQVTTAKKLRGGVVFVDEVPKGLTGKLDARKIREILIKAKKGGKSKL

Turning to `COc1ccc([C@H]2C[C@H]3C(Br)=C[C@@H]2C(=O)[C@]32CO2)cc1`, the composite z-score was 0.613 in experiment [1]; -0.751 in experiment [2]; 0.298 in [3]; -0.325 in [4]; 0.6 in [5]; 0.194 in [6]. Further, the composite z-score with Lefty1 was 0.0745; in [8] it was -0.138. The z-score is 0.271 in [7] and -0.388 (inactive) in [9].

Turning to `C[N+](C)(C)CCCCNC(=O)[C@H]1C[C@H]2C(=O)N[C@@H](Cc3ccccc3)C(=O)N2[C@H]1c1ccc(O)cc1`, the composite z-score was 1.94 in experiment [1]; -0.304 in experiment [2]; -0.452 in experiment [3]; 0.451 in experiment [4]; 1.34 in experiment [5]; 0.971 in [6]. Also, the values for the composite z-score (in the experiment on Lefty1; in experiment [8]) were 0.985 and 0.496, respectively. The z-score was 0.079 in experiment [7] and -1.27 (inactive) in experiment [9].

For the molecule `CN1C(=O)C2C=CC(C(O)Cc3ccccc3)N(Nc3ccccc3)C2C1=O` (stereo not given), the composite z-score in experiment [1] was 1.61; in [2], 0.257; in experiment [3] it was 0.385; in experiment [4], 0.944; in [5] it was 0.27; in experiment [6], -0.408. Besides, the composite z-score with Lefty1 was -0.0697; in experiment [8] it was 1.12. Moreover, the z-score in [7] is -0.375; in [9], -0.492 (inactive).

Turning to `CCOC(=O)C[C@H]1[C@H](OC(=O)c2cc3ccccc3oc2=O)[C@@H](NC(=O)Cc2ccc(OC)cc2)c2cc(OCCCO)ccc2N1C(=O)c1ccccc1`, the composite z-score is -0.0228 in [1]; 0.376 in experiment [2]; -0.0962 in experiment [3]; 0.367 in [4]; 0.371 in experiment [5]; 0.382 in experiment [6]. Moreover, the composite z-score with Lefty1 was 0.248; in [8] it was 0.318. Besides, the z-score was -1.01 in [7] and 0.589 (inactive) in experiment [9].

With `CC(C)(C)OC(=O)CC[C@@]1(C(N)=O)N=C(c2ccc(OCCCO)cc2)O[C@@H]1c1ccccc1`, the composite z-score in [1] is 1.27; in experiment [2] it was 1.13; in experiment [3], 0.754; in experiment [4] it was 0.971; in experiment [5], 0.136; in [6], -0.343. Also, the composite z-score with Lefty1 was -0.0503; in [8], 0.178. The z-score is -0.655 in [7] and -0.637 (inactive) in experiment [9].

As for `COC(=O)[C@@]1(Cc2ccc(OC)cc2)[C@H]2c3cc(C(=O)N(C)C)n(CCN4CNCC4=O)c3C[C@H]2CN1C(=O)c1ccccc1`, the composite z-score is 0.492 in experiment [1]; 0.803 in [2]; 0.598 in [3]; 0.151 in experiment [4]; -0.589 in experiment [5]; -0.294 in experiment [6]. In addition, the composite z-score is -0.44 in the experiment with Lefty1 and 0.459 in experiment [8]. The z-score in [7] is 1; in [9] it was 2.82 (inactive).

In the case of `CN1C(=O)C2C=CC(C(O)c3cccs3)N(Nc3ccccc3)C2C1=O` (stereo not given), the composite z-score in [1] is 0.803; in experiment [2], 1.16; in [3], 0.251; in experiment [4] it was 0.024; in experiment [5], 0.492; in [6] it was -0.294. Moreover, the values for the composite z-score (in the experiment on Lefty1; in [8]) were 0.249 and 0.508, respectively. The z-score in [7] was 0.0177; in [9], -0.0014 (inactive).

Take `C=CCOC(=O)[C@H]1[C@@H]2C(=O)O[C@@H](c3ccccc3)[C@@H](c3ccccc3)N2[C@@H](c2ccc(OCCOC(=O)[C@H]3C[C@H]4C(=O)N5CCC[C@H]5C(=O)N4[C@H]3c3ccc(O)cc3)cc2)[C@]12C(=O)Nc1ccccc12`: the composite z-score in experiment [1] stood at 0.442; in experiment [2] it was 1.26; in experiment [3], 1.13; in experiment [4], 0.598; in experiment [5], 1.39; in [6] it was 1.96. The composite z-score in the experiment with Lefty1 came out at 1.42; in experiment [8], 0.0976. In addition, the z-score in experiment [7] was -1.42; in [9] it was -0.205 (inactive).
